A selection: hits, their analogues and other compounds. The true share with any hit is near 21%.
IL-1B inflam inh: qHTS for Inhibitors of Inflammasome Signaling: IL-1-beta AlphaLISA Primary Screen. THP-1 LPS/ATP IL-1B secretion, AlphaLISA, 16 h; hits give low values. activity change, % at 57.5 µM. hit rate 4.7% among 360,000; in the data active = activity change below about -50%; inconclusive = mostly about -30% to -49%
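Secreted IL-1B measured by AlphaLISA bead assay after 16 h compound exposure of THP-1 cells; compounds (final up to 57.5 uM) added 1 h before LPS (250 ng/mL) and ATP (1.25 mM) stimulation; lower signal means less secretion.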
ClpP mod: qHTS Assay for Activators of ClpP. ATP-dependent Clp protease proteolytic subunit (Bacillus subtilis (strain 168)), P80244. purified B. subtilis ClpP, FRET peptide cleavage, 20 min. Potency, µM (top dose mostly 57.5 µM). hit rate 1.9% among 340,000. AID 651965, 2013; active = well fitted falling curve with a large enough effect; inconclusive = small, poorly fitted or top-dose-only effect; inactive = no such curve, though single readings can be large or run the other way; also: the source files actives as falling curves though it sought activators and does not explain the sign; nearly all actives have a fitted effect of over 65% in size
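Buffer: 100 mM Tris/HCl pH8, 100 mM KCl, 0.05% low protease BSA, 2.5% glycerol, 0.01% Tween-20. ClpP 10 microg/mL final; 20 min RT; delta FRET normalized to ADEP and DMSO controls.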
TDP1 cell noCPT: qHTS for Inhibitors of human tyrosyl-DNA phosphodiesterase 1 (TDP1): qHTS in cells in absence of CPT; DT40 Tdp1-/- hTDP1 cells, no CPT, ATP luminescence, 48 h; Potency, µM (doses to about 46.2 µM), actives largely listed as inhibitors; hit rate 15% among 420,000; AID 686978, 2013; also: nearly all actives have a fitted effect of over 55% in size
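Chicken DT40 Tdp1-/- cells complemented with human TDP1, screened without camptothecin (DMSO vehicle only), 400 cells/well. Compounds pin-transferred, cells incubated at 37 °C for at least 48 hr. Growth read as ATP-dependent luminescence (CellTiter-Glo, 30 min at RT).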
D3 ag: qHTS of D3 Dopamine Receptor Agonist: qHTS; D(3) dopamine receptor (Homo sapiens), P35462; D3R DiscoveRx beta-arrestin cells, luminescence, 90 min; max activation, %; hit rate 0.58% among 410,000; AID 652048, 2013; in the data active = max activation above about 30%
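Agonist-mode cell screen: cells plated at 1500/well and incubated overnight at 37 °C, then exposed to library compounds for 90 min at 37 °C. Detection reagent was added for 30–60 min at room temperature, and luminescence was read.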
TDP1 cell CPT: qHTS for Inhibitors of human tyrosyl-DNA phosphodiesterase 1 (TDP1): qHTS in cells in presence of CPT; chicken DT40 Tdp1-/-;hTDP1 cells + 20 nM CPT, ATP luminescence, 48 h; Potency, µM (series often up to 46.2 µM), usual class: inhibitors; hit rate 12% among 420,000; also: nearly all actives have a fitted effect of over 55% in size
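Chicken DT40 Tdp1-/- cells stably complemented with human TDP1 were seeded at 400 cells/well in medium containing 20 nM camptothecin, exposed to pin-transferred compounds, and grown at 37 °C for at least 48 hr. Viability was read as ATP luminescence.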
DRD3 antagonist: qHTS of D3 Dopamine Receptor Antagonist: qHTS. D3R cells, DiscoveRx beta-arrestin luminescence, antagonist mode; hits give low values. hit rate 2.5% among 360,000. max response, negative = inhibition, %. D(3) dopamine receptor (Homo sapiens), P35462; in the data active = max response below about -50%; inconclusive = no clear call, values can overlap the other calls
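Cells expressing the human receptor were seeded at 1500 cells/well, incubated overnight at 37 degrees C in 5% CO2, then exposed to library compounds with dopamine controls for 90 minutes at 37 degrees C before luminescent detection.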
A number is an active result; . = inactive; ? = inconclusive; / = no result shown; [ ] = another dose, or the depositor's remark. Unless noted, calls follow the shape of the dose curve; as a rule, active = well fitted inhibition curve with a large enough effect; inconclusive = small, poorly fitted or top-dose-only effect; inactive = flat fitted curve, though single readings scatter.

SMILES	IL-1B inflam inh	ClpP mod	TDP1 cell noCPT	D3 ag	TDP1 cell CPT	DRD3 antagonist
CC(C)c1ccc(NC(=O)N2CCN(c3ccc(Cl)c(Cl)c3)CC2)cc1	/	.	0.92µM	.	?	/
CN(CC(=O)Nc1cccc(F)c1)CC(=O)Nc1ccc(Cl)cc1[N+](=O)[O-]	.	.	.	.	?	.
CCC1CN(CCNC(=O)c2ccc3c(c2)OCCO3)Cc2cc(OC)ccc2O1 (configuration not stated)	/	/	.	/	.[9.04 µM]	/
CCOc1ccc(-c2cc(CCCC(=O)NCCc3ccc(OCC)c(OCC)c3)no2)cc1	/	.	?	.	?	/
N#Cc1ccccc1NC(=O)CSC1=Nc2ccccc2C2CC=NN12 (configuration not stated)	.	/	23.1µM	.	14.6µM	.
COc1ccccc1-c1noc(-c2ccc(NC3CCCC3)c([N+](=O)[O-])c2)n1	/	.	23µM	.	18µM	/
CN(C(=O)COC(=O)Cn1cnc2ccccc21)C1CCCCC1	.	.	.	.	.	.
Cc1nc(C)c(C(=O)OCC(=O)N(C)c2ccccc2)s1	.	.	.	.	.	.
Cn1cnnc1-c1cccc(NC(=O)c2cc(F)c(F)cc2Cl)c1	.	.	.	.	.	.
CC1=C(C(=O)N2CCOCC2)CC(CC(=O)NCCCCc2ccccc2)C(=O)N1Cc1ccc(C(C)(C)C)cc1 (configuration not stated)	.	.	16.4µM	.	23.1µM	.
COc1ccc(CN2CCOc3ccc(CN4CCC(O)CC4)cc3C2)c(OC)c1OC	/	/	.	/	.	/
O=C(/C=C/c1ccc(S(=O)(=O)N2CCOCC2)cc1)N1CCN(c2ccccc2)CC1	.	.	1.03µM	.	11.6µM	.
COc1ccc(CN2CCC(C(=O)NC(c3ccc4c(c3)OCO4)c3ccccn3)CC2)cc1 (configuration not stated)	.	.	.	.	.	.
CN(CC(=O)NC(=O)NC1CCCCC1)Cc1ccccc1	.	.	?	.	.	.
C/C=C/C1=CC(=O)C[C@H](c2ccc(F)cc2)C1	?	.	?	.	?	.
CC(C)N(C(=O)CSc1nc2ccccc2n1Cc1ccc(F)cc1)C(C)C	-62	.	?	.	23µM	.
COC(=O)c1cccc(NC(=S)Nc2cccc(Cl)c2Cl)c1	.	.	.	.	.	.
Cc1ccc(OCCSc2nnc(-c3cccs3)o2)cc1Cl	/	?	.	.	.	/
O=C(CN1C(=O)COc2ccc(S(=O)(=O)N3CCCC3)cc21)N1CCN(c2ccccc2)CC1	/	.	?	.	.	/
O=C(c1ccc2c(c1)N(Cc1ccc(Cl)cc1)C(=O)c1ccccc1S2(=O)=O)N1CCN(c2ccccn2)CC1	/	.	23µM	.	16µM	/
CC(C(=O)NC(C)(C)C)n1c(-c2ccc3c(c2)OCO3)nc2ccccc21 (configuration not stated)	.	.	.	.	?	.
Cc1ccc(-c2c[n+](CC(=O)Nc3cc(=O)n(C)c(=O)n3C)c3n2CCC3)cc1	.	.	15µM	.	?	.
COc1ccc([C@H]2CC(=O)C=C(c3cc(C)ccc3F)C2)cc1	.	.	?	.	.	.
Cn1c(-c2ccc3ccccc3n2)[n+](C)c2ccccc21	.	/	3.7µM	.	3.3µM	.
C=CC(=O)Nc1cc2c(Nc3ccc(F)c(Cl)c3)ncnc2cc1OCCCN1CCOCC1	/	/	4.7µM	.	5.3µM	/
SMILES	IL-1B inflam inh	ClpP mod	TDP1 cell noCPT	D3 ag	TDP1 cell CPT	DRD3 antagonist
Cc1ccc(-c2c[n+](CC(=O)Nc3ccccc3C)c3n2CCC3)cc1	-53	.	?	.	?	-63
COc1cc(CNC(C)c2ccccc2)cc(Br)c1OCc1ccccc1 (configuration not stated)	-88	/	9.2µM	.	.	.
Cc1ccc(CNC(=O)c2cc(C3CC3)nc3c2cnn3C(C)C)cc1	.	.	18µM	.	?	.
Cc1nnc2c3ccccc3c(-c3cccc4ccccc34)nn12	.	.	?	.	.	.
Cc1oc2ncn(CC(C)C)c(=O)c2c1C(=O)NCCCN1CCCCC1C (configuration not stated)	/	.	.	.	.	/
Cc1ccc(CSC2=Nc3ccccc3C3=NC(CC(=O)NC4CCCCC4)C(=O)N23)cc1 (configuration not stated)	/	.	1.2µM	.	1.2µM	/
CSc1nc(NCCN(C)C)c2sc3nc(-c4ccco4)c4c(c3c2n1)CCC4	-101	/	12µM	.	6.5µM	.
CCCN1CCCc2cc(CN(CCCN3CCOCC3)C(=O)Nc3ccc(CC)cc3)ccc21	/	.	21µM	.	23µM	/
O=C1NC(Cc2ccc(O)cc2)c2nc3cc(F)c(F)cc3c(=O)n2-c2cc3ccccc3cc21 (configuration not stated)	.	.	?	.	?	.
O=C(c1cc2ccccc2oc1=O)N1CCN(c2ccc(Cl)cc2)CC1	/	.	21µM	.	?	/
O=C1NC(Cc2ccc(O)cc2)c2nc3cc(Cl)ccc3c(=O)n2-c2cc3ccccc3cc21 (configuration not stated)	.	.	.	.	.	.
CCc1[nH]nc(C(=O)N2CCCC(C(=O)c3cccc(OC(C)C)c3)C2)c1C (configuration not stated)	?	.	16.4µM	.	?	.
O=C(CNc1ccc(Br)cc1)Nc1ccc(S(=O)(=O)N2CCCCC2)cc1	.	.	29µM	.	?	.
CC(=O)Nc1ccc(S(=O)(=O)NNC(=O)c2cc3c4ccccc4n(C)c3s2)cc1	.	28.2µM	5.17µM	.	5.17µM	?
COc1ccc(CCNC(=O)CN(Cc2ccc(Cl)cc2)S(C)(=O)=O)cc1	.	.	?	.	.	.
COc1ccc(N2C(=O)CS(=O)(=O)C23C(=O)N(Cc2ccccc2F)c2ccccc23)cc1Cl (configuration not stated)	/	.	?	.	?	/
COc1ccc(CCn2c(=O)[nH]c3cc(C(=O)N4CCN(c5ccccn5)CC4)ccc3c2=O)cc1OC	.	11µM	.	.	.	.
COCCCNC(=O)CN1C(=O)/C(=C/c2ccccc2)Sc2ccccc21	.	.	15µM	.	?	.
COc1ccc(Nc2oc(-c3ccco3)nc2S(=O)(=O)c2ccc(F)cc2)cc1	-57	?	?	.	?	.

Screens deposited in PubChem by National Center for Advancing Translational Sciences (NCATS).
